Results published in PubChem BioAssay AID1159580 (chemical genetic matrix, 2015).
In all, about 5,500 compounds went through this assay and about 2,000 (36%) were called active. Inconclusive results (about 18%) are left out. Rule as the data show it: active = normalized growth mostly below about 0.91 (no sharp cut-off); inconclusive = no clear call, values can overlap the other calls; inactive = mostly above about 0.92. The list shows a part of the results.

Assay: chemical genetic growth profiling, strain panel (AID 1159580);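 also: tested at 20 µM; growth read once vehicle control cultures reached saturation at 30 °C; 1 = growth at the plate median or of vehicle wells; lower values mean less growth of the strain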
Details: S. cerevisiae deletion strains, growth OD

Measured: normalized growth

O=C(O)/C=C/C=C/c1ccc2c(c1)OCO2
inactive: locus YHR030C, strain SLT2, active compounds read low 0.899 | locus YHR079C, strain IRE1, active compounds read low 0.884 | locus YJL095W, strain BCK1, active compounds read low 0.897 | locus YJR066W, strain TOR1, active compounds read low 0.873 | locus YLR113W, strain HOG1, active compounds read low 0.958 | locus YNL183C, strain NPR1, active compounds read low 0.886 | locus YOR231W, strain MKK1, active compounds read low 0.893 | locus YPL256C, strain CLN2, active compounds read low 0.945
